Experiment [1] is described as follows: inhibitors of TNFa-induced NFkB p65 translocation, primary screen, imaging, HUVEC, MLSMR starter and 10KST1 sets (AID 438;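 active = inhibition above 20% together with a positive visual image hit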;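 note: compound added about 3h40 before a 20 min TNFalpha stimulation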;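 for inhibition: signal is the nuclear over cytoplasmic p65 intensity ratio per well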). The note with it: HUVEC TNFa-induced p65 nuclear translocation; cell count: measured here: nuclei count (cytotoxicity indicator), at 2.08 µM; inhibition: at 2 µM, stronger effect = higher value, 0% TNFa-plus-vehicle, 100% no-TNFa wells.
The nature of experiment [2]: reduction of polyQ htt aggregates in cells – imaging, exon1htt(103Q)mCFP cells, high-content imaging, primary screen (AID 483;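 active = visual image review flags a hit and inhibition of aggregation exceeds 20%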;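 note: compound exposure lasted 3 days before fixation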;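 for nuclei count: percent of the per-plate median nuclei count of sample wells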). The note with it: exon1htt(103Q)mCFP cell line, aggregate imaging, at 2 µM; inhibition of aggregation: stronger effect = higher value; nuclei count: measured here: cell count, toxicity.
Experiment [3] can be described thus: endothelial E-selectin expression blockers – imaging, HUVEC, immunofluorescence, MLSMR starter and 10KST1 sets, primary screen (AID 487).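 For inhibition: signal is fraction of cell area covered by stained E-selectin grains.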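 For nuclei count: 100% = median nuclei count of all wells on the same plate.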 The note with it: HUVEC TNFalpha-induced E-selectin immunofluorescence imaging, at 2 µM; inhibition: stronger effect = higher value; nuclei count: measured here: cell number, toxicity.
The target in experiment [4] is Voltage-gated potassium channel subunit beta-2 (Rattus norvegicus) (UniProt P62483). Briefly: inhibitors of rat Kvbeta2 reductase activity – biochemical, NADPH fluorescence, primary screen (AID 622;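 active = fluorescence slope higher than the sample average by over 3 SD, cut at about -0.22 in these data, passing the limit was not always enough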;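 note: slope of raw intensity against log time taken from 70 to 1610 s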). The note with it: recombinant KvBeta, 4-cyanobenzaldehyde reduction, at 10 µM, stronger effect = higher value.
For experiment [5] the target is unchanged. Kind of experiment: enhancers of rat Kvbeta2 NADPH turnover – biochemical, NADPH fluorescence, primary screen (AID 623;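 active = NADPH fluorescence slope more negative than the mean of all samples by about 3 SD, 99.7% confidence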;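 note: fluorescence intensity change per second fitted from 20 to 320 s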). The note with it: Recombinant KvBeta, NADPH fluorescence decrease slope, 10 min; at 10 µM; stronger effect = lower value.
The target of experiment [6] is Alpha-2C adrenergic receptor (Homo sapiens) (UniProt P18825). Kind of experiment: compounds altering alpha2C-coupled GIRK flux – cell-based, HEK293 alpha2C/GIRK1/2, thallium flux, primary screen (AID 624;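 active = fluorescence slope after compound addition differing from the mean of all screened samples at 99.7% confidence, in either direction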;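 note: slope of fluorescence ratio to pre-addition baseline per second over 15 to 24 s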). The note with it: thallium flux BTC fluorescence, at 10 µM, actives lie on both sides.
Experiment [7] is described as follows: blockers of RIG-like receptor reporter activation – cell-based, Sendai virus stimulus, luciferase, 10K MLSCN set, TLR/RLR signaling modifier project, primary screen (AID 602276;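 active = inhibition at or above 50% at 10 µM; inactive = inhibition below 50%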;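 note: firefly luciferase from ISG56 promoter only with Renilla not read in this screen; 0% = Sendai virus plus DMSO and 100% = medium plus DMSO without virus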). The note with it: HEK293 RL24 IRF3 luciferase reporter, at 10 µM, stronger effect = higher value. For orientation: Reporter assays use an easily measured gene product as a stand-in for the process of interest.

Experiment [8] in a line: TLR3 IRF3 reporter activation blockers – cell-based, poly I:C stimulus, luciferase, 10K MLSCN set, primary screen (AID 602277;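 active = inhibition of the reporter signal at or above 50%; inactive = inhibition below 50%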). The following applies: HEK293-TLR3 RL24 IRF3 luciferase reporter, at 10 µM, stronger effect = higher value.

Active and inactive are the calls of the source.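 Rule for the calls, unless noted: active = visually confirmed hit in the image check and inhibition above 20%; inconclusive = visually confirmed hit but inhibition not above 20%; inactive = no visual hit in the image check.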

Chain of Voltage-gated potassium channel subunit beta-2 (Rattus norvegicus) (P62483 whole entry, looked up): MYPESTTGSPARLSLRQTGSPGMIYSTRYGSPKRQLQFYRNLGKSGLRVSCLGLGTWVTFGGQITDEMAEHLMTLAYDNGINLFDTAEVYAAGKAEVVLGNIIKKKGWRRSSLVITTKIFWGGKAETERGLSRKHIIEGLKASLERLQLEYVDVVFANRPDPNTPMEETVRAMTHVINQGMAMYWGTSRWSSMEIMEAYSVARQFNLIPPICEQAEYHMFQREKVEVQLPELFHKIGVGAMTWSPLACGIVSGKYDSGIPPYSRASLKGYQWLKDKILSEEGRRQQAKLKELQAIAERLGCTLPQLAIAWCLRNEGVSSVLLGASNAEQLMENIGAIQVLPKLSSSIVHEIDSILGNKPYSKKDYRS
Chain of Alpha-2C adrenergic receptor (Homo sapiens) (P18825 whole entry, looked up): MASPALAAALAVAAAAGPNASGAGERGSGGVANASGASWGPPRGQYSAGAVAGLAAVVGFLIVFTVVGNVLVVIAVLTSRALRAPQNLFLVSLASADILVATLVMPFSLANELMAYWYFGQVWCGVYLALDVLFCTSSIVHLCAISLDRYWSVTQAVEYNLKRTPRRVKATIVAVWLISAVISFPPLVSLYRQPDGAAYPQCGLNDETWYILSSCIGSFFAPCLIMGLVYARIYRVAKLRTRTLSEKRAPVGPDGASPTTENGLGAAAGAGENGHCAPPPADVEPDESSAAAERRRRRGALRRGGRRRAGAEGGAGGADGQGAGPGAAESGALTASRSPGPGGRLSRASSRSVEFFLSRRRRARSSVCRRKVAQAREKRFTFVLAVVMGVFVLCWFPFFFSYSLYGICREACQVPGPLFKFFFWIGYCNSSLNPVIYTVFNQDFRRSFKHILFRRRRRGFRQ

On to `Cc1csc(NC(=O)CCn2c(=O)oc3ccccc32)n1`, for which the cell count in experiment [1] was 502. Besides, the inhibition in experiment [1] was -20.3% (inactive); in experiment [3] it was -6.4% (inactive); in experiment [7], 4.3% (inactive); in experiment [8], -1.46% (inactive). For the same compound, the inhibition of aggregation in experiment [2] was -30.3% (inactive). In addition, the nuclei count in experiment [2] stood at 79.1%; in experiment [3] it was 90.9%. Moreover, the fluorescence slope in experiment [4] is -0.323 (inactive). Besides, in experiment [5], the NADPH fluorescence slope is -4.9e-05 (inactive). Further, in experiment [6], the slope was 0.00431 (inactive).
For the compound `O=C1N2c3ccccc3CCc3cccc(c32)C1(O)C(F)(F)F` (centres undefined), the cell count in experiment [1] was 747. Further, the inhibition in experiment [1] was 4.7% (inactive); in experiment [3], -28% (inactive); in experiment [7], 17.9% (inactive); in experiment [8] it was 12.7% (inactive). Moreover, the inhibition of aggregation in experiment [2] was 0.2% (inactive). For the same compound, the nuclei count in experiment [2] stood at 82.6%; in experiment [3], 86.8%. Moreover, the fluorescence slope in experiment [4] is -0.641 (inactive). In addition, the NADPH fluorescence slope in experiment [5] is 1.4e-06 (inactive). Moreover, the slope in experiment [6] is 0.00675 (inactive).
For the compound `CC(=O)Nc1ccc(S(=O)(=O)NCc2cn3c(C)csc3n2)cc1`, the cell count in experiment [1] is 531. The inhibition in experiment [1] is -7.6% (inactive); in experiment [3], -29.8% (inactive); in experiment [7], 1.88% (inactive); in experiment [8] it was 8.5% (inactive). Besides, the inhibition of aggregation in experiment [2] is -8.4% (inactive). For the same compound, the nuclei count in experiment [2] came out at 104%; in experiment [3], 84.3%. Besides, the fluorescence slope in experiment [4] is -0.588 (inactive). In experiment [5], the NADPH fluorescence slope is -3.6e-05 (inactive). Moreover, the slope in experiment [6] was 0.00529 (inactive).
In the case of `O=C(CSc1nnc(-c2ccc(Br)o2)n1Cc1ccccc1)c1ccccc1F`, the cell count in experiment [1] came out at 336. Besides, the inhibition in experiment [1] is -5.8% (inactive); in experiment [3], -35.1% (inactive); in experiment [7], 6.04% (inactive); in experiment [8], 18.1% (inactive). Moreover, the inhibition of aggregation in experiment [2] is 11.9% (inactive). For the same compound, the nuclei count was found to be 87.1% in experiment [2] and 96.4% in experiment [3]. The fluorescence slope in experiment [4] is -0.391 (inactive). Moreover, in experiment [5], the NADPH fluorescence slope was -4.8e-05 (inactive). Besides, the slope in experiment [6] was 0.00522 (inactive).
Take `CCCCN(CC)CCCNC(=O)c1cc2c(=O)n(C)c3ccccc3c2n1C`: the cell count in experiment [1] is 667. Further, the inhibition in experiment [1] is 3.3% (inactive); in experiment [3] it was -52.5% (inactive); in experiment [7] it was 27.4% (inactive); in experiment [8] it was 69.5% (active). For the same compound, the inhibition of aggregation in experiment [2] is 14.5% (inactive). In addition, the results for the nuclei count in experiment [2] and in experiment [3] were 81.6% and 107%, respectively. The fluorescence slope in experiment [4] was -0.611 (inactive). Moreover, the NADPH fluorescence slope in experiment [5] was -4.2e-05 (inactive). Besides, the slope in experiment [6] is 0.00621 (inactive).
Take `O=C(NCCCNC(=O)c1ccccn1)c1ccccn1`: the cell count in experiment [1] is 711. Besides, the inhibition in experiment [1] is -11.9% (inactive); in experiment [3] it was -77.9% (inactive); in experiment [7], 15.1% (inactive); in experiment [8], 20% (inactive). Also, in experiment [2], the inhibition of aggregation is -10.1% (inactive). In addition, the values for the nuclei count in experiment [2] and in experiment [3] were 97.9% and 105%, respectively. Besides, the fluorescence slope in experiment [4] is -0.491 (inactive). Further, the NADPH fluorescence slope in experiment [5] is -7e-05 (inactive). Further, the slope in experiment [6] is 0.00516 (inactive).
Consider `Cc1nc(NCc2ccco2)c2oc3ccccc3c2n1`, for which the cell count in experiment [1] turned out to be 337. Also, the inhibition in experiment [1] was 15% (inactive); in experiment [3], 19.5% (inactive); in experiment [7], 3.36% (inactive); in experiment [8], -32.5% (inactive). Besides, in experiment [2], the inhibition of aggregation is -4.3% (inactive). The nuclei count came to 94.4% in experiment [2] and 96.4% in experiment [3]. Further, in experiment [4], the fluorescence slope is -0.389 (inactive). In addition, the NADPH fluorescence slope in experiment [5] is -1.9e-05 (inactive). The slope in experiment [6] was 0.00599 (inactive).
Turning to `O=C(Cn1cnc2ccccc2c1=O)NCCC(=O)N1CCN(c2ccccc2)CC1`, the cell count in experiment [1] was determined as 383. The inhibition in experiment [1] is -10.7% (inactive); in experiment [3], 12.8% (inactive); in experiment [7], 15.8% (inactive); in experiment [8] it was 23.6% (inactive). Also, the inhibition of aggregation in experiment [2] was 8.8% (inactive). Also, the nuclei count in experiment [2] came out at 99.4%; in experiment [3] it was 95.3%. In addition, in experiment [4], the fluorescence slope is -0.405 (inactive). Moreover, in experiment [5], the NADPH fluorescence slope was -9.9e-05 (inactive). Also, the slope in experiment [6] is 0.0056 (inactive).
Consider `CC(=O)O[C@H]1CSC[C@H]1NC(=O)c1ccccc1`, for which the cell count in experiment [1] came out at 467. Besides, the inhibition in experiment [1] was 10.9% (inactive); in experiment [3] it was 21.9% (inactive); in experiment [7], 16.6% (inactive); in experiment [8], 16.9% (inactive). Further, the inhibition of aggregation in experiment [2] was 9.1% (inactive). Also, the nuclei count worked out at 96.2% in experiment [2] and 111% in experiment [3]. Besides, the fluorescence slope in experiment [4] was -0.509 (inactive). Further, the NADPH fluorescence slope in experiment [5] was -1.7e-05 (inactive). The slope in experiment [6] is 0.00411 (inactive).
With `Cc1ccc(NC2=NCC(=O)N2c2ccc3c(c2)OCCO3)c(C)c1`, in experiment [1], the cell count is 463. For the same compound, the inhibition was -14.4% (inactive) in experiment [1], -20.7% (inactive) in experiment [3], 5.69% (inactive) in experiment [7] and 7.01% (inactive) in experiment [8]. The inhibition of aggregation in experiment [2] was -2.6% (inactive). Moreover, the nuclei count in experiment [2] was 116%; in experiment [3], 97.3%. The fluorescence slope in experiment [4] was -0.498 (inactive). Moreover, the NADPH fluorescence slope in experiment [5] is -3.6e-05 (inactive). Further, the slope in experiment [6] was 0.00458 (inactive).
Consider `CCOC(=O)c1cc2n(n1)C(C(F)(F)C(F)(F)F)CC(C)N2` (centres undefined), for which the cell count in experiment [1] turned out to be 650. Also, the inhibition is -12.1% (inactive) in experiment [1], -30.4% (inactive) in experiment [3], 11.4% (inactive) in experiment [7] and 14.9% (inactive) in experiment [8]. The inhibition of aggregation in experiment [2] was 4.6% (inactive). Besides, the values for the nuclei count in experiment [2] and in experiment [3] were 113% and 106%, respectively. For the same compound, the fluorescence slope in experiment [4] is -0.429 (inactive). The NADPH fluorescence slope in experiment [5] was 2.3e-05 (inactive). The slope in experiment [6] was 0.00828 (inactive).
As for `O=C(NCc1ccccn1)c1cc(-n2cnnc2)ccc1Cl`, the cell count in experiment [1] turned out to be 365. Besides, the inhibition is -3.9% (inactive) in experiment [1], -3.1% (inactive) in experiment [3], 2.94% (inactive) in experiment [7] and 10.6% (inactive) in experiment [8]. Besides, the inhibition of aggregation in experiment [2] is -1.2% (inactive). The nuclei count was 112% in experiment [2] and 110% in experiment [3]. In experiment [4], the fluorescence slope was -0.502 (inactive). Besides, the NADPH fluorescence slope in experiment [5] was -3.7e-05 (inactive). For the same compound, the slope in experiment [6] was 0.00641 (inactive).
As for `Cc1oc2c(CN3CCOCC3)c(O)ccc2c(=O)c1-c1ccc(Br)cc1`, in experiment [1], the cell count came out at 543. Moreover, the inhibition in experiment [1] is 1.4% (inactive); in experiment [3], -0.5% (inactive); in experiment [7], -3.85% (inactive); in experiment [8], 26.2% (inactive). Also, in experiment [2], the inhibition of aggregation is 6.2% (inactive). The nuclei count in experiment [2] turned out to be 105%; in experiment [3], 113%. The fluorescence slope in experiment [4] was -0.0886 (active). Further, in experiment [5], the NADPH fluorescence slope is 3.7e-06 (inactive). The slope in experiment [6] was 0.00357 (inactive).
Consider `c1ccc(C2(Cn3ccc4ccccc43)OCCO2)cc1`, for which the cell count in experiment [1] stood at 311. Further, the inhibition was -13% (inactive) in experiment [1], -115% (inactive) in experiment [3], 4.02% (inactive) in experiment [7] and 12% (inactive) in experiment [8]. Moreover, the inhibition of aggregation in experiment [2] was -6% (inactive). Besides, the nuclei count is 109% in experiment [2] and 123% in experiment [3]. In experiment [4], the fluorescence slope was -0.482 (inactive). In addition, in experiment [5], the NADPH fluorescence slope is 2.6e-06 (inactive). The slope in experiment [6] was 0.00648 (inactive).

One may read the inhibition as the relative decrease from the control value, in per cent.

The record behind these values is PubChem BioAssay.
